High-throughput results (PubChem BioAssay)
This is a sample that favours compounds with a hit; in the whole collection about 4.6% have one here.
PfHsp90 yeast 2 – growth inhibition of yeast expressing Plasmodium Hsp90; S. cerevisiae expressing PfHsp90, BacTiter-Glo ATP, 48 h; yeast lacking PDR1 and PDR3 efflux regulators; hit rate 0.32% among 310,000; inhibition, % at 9.4 µM;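 active = every replicate shows inhibition above about 80%, whatever the replicate mean, limit read from the data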
SKKanGAS inh – blocks kanamycin growth of S. pyogenes SKKanGAS strain | BacTiter-Glo, 6 h | inhibition, % at 7.5 µM | hit rate 1.3% among 300,000 | AID 1662;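 active = mean replicate score, as percent of positive control median, at least 50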;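 also: strain carries kanamycin resistance gene driven by streptokinase promoter and grows in 40 µg/ml kanamycin; loss of luminescence reflects streptokinase promoter inhibition or plain growth inhibition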
TIM10 inh – TIM10 yeast growth inhibition | S. cerevisiae TIM10 strain growth, BacTiter-Glo luminescence, 24 h | inhibition, % at 10 µM | AID 463195 | hit rate 1.4% among 330,000;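 active = inhibition of 40% or more at the single tested concentration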;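 also: wild-type TIM10 isogenic control strain grown at permissive 25 °C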
NLRP3 yeast inh – blocks the NALP3 inflammasome reconstituted in yeast; Yeast reconstituted NLRP3/ASC/caspase-1, beta-gal luminescence, 24 h; AID 2825; hit rate 0.39% among 330,000; inhibition, % at 10 µM;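 active = inhibition of 50% or more; inactive = inhibition below 50%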
tim10-1 inh – tim10-1 yeast growth inhibition; hit rate 2.2% among 330,000; AID 463190; inhibition, % at 20 µM; S. cerevisiae tim10-1 ts strain growth, BacTiter-Glo, 24 h;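 active = inhibition of at least 40%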;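 also: mutant grown at 25 °C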
tim23-1 inh – growth inhibitors of tim23-1 mutant yeast; hit rate 1.3% among 330,000; inhibition, % at 20 µM; S. cerevisiae tim23-1 growth, BacTiter-Glo luminescence, 24 h;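 active = growth inhibition of the mutant yeast at or above 50%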;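 also: temperature-sensitive mutant grown at 25 °C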
A number is an active result; – = inactive; · = no result shown; + = active, no number.

SMILES	PfHsp90 yeast 2	SKKanGAS inh	TIM10 inh	NLRP3 yeast inh	tim10-1 inh	tim23-1 inh
Cc1ccc(-c2csc(NC(=O)c3cccc(S(=O)(=O)N4CCN(C)CC4)c3)n2)cc1	–	–	–	–	–	–
NC(=Nc1nc(-c2ccccn2)cc2ccccc12)c1ccccn1	142	·	·	·	·	·
Cc1cccc(NC(=O)c2nc[nH]c2C(=O)N[C@@H](Cc2ccccc2)C(=O)OCc2ccccc2)c1	–	64	–	–	–	–
Clc1ccc(-c2nnc3sc(-c4ccc(Br)o4)nn23)cc1	–	·	–	–	–	–
Cc1ccc(C2=NN(CCC(=O)NC3CCCC3)C(=O)CC2)cc1	–	–	–	–	–	–
COc1ccc(-c2ncn(CCC#N)c2[N+](=O)[O-])cc1	–	97	–	–	–	–
C[C@@]12C(=O)Nc3ccc(F)cc3C(=O)N1[C@H]1c3ccccc3OC[C@@H]1[C@@H]2c1ccccc1	+	·	–	–	–	–
CC(C)CN(C(=O)COC(=O)CN1C(=O)c2ccccc2C1=O)c1c(N)n(Cc2ccccc2)c(=O)[nH]c1=O	–	–	–	–	–	–
CCOC(=O)/C(=N\Nc1ccc(Br)cc1)N1CC(C)OC(C)C1 (centres undefined)	–	–	–	–	–	–
CCc1cc2c(=O)[nH]c(-c3ccccn3)nc2s1	–	55	–	–	–	–
O=C1S/C(=C\c2ccc(N3CCOCC3)o2)C(=O)N1c1ccccc1	–	–	–	–	–	–
COc1cccc(NC(=O)c2cc3ccccc3o/c2=N\O)c1	–	–	–	–	–	–
Cc1ccc(OC(=O)CCC(=O)Nc2ccc(C)c(C)c2)cc1	–	–	–	–	–	–
FC(F)(F)c1cc(N2CCN(Cc3ccccc3)CC2)c2ccccc2n1	–	50	–	–	–	–
Cc1cc(C(C)(C)C)cc(C)c1COC(=O)c1cccnc1	–	64	–	–	–	–
O=C(c1ccc2[nH]c(=O)c(=O)[nH]c2c1)N1CCN(c2ccccc2)CC1	–	–	–	–	–	–
O=C(CN1CCCC1)Nc1sc2c(c1C(=O)Nc1ccc(Br)cc1)CCC2	–	61	–	–	–	–
O=C(NNc1nc(-c2ccc(F)cc2)cs1)c1ccccc1	–	68	–	–	–	–
COc1ccc(/C=C2/SC(=O)N(CCC(=O)Nc3ccccc3C(=O)O)C2=S)cc1	–	–	–	–	–	–
O=[N+]([O-])c1ccc(S(=O)(=O)Nc2ccc(-c3csc(-c4ccccc4)n3)cc2)cc1	·	66	–	–	–	–
CCOC(=O)c1ccc(NC(=O)c2nc[nH]c2C(=O)N[C@H](C)c2ccccc2)cc1	–	78	–	–	–	–
COc1ccc(Cl)cc1/C=C/c1ccc2cccc(O)c2n1	–	89	–	–	–	–
CC(C)(C)C(=O)CNCC(=O)C(C)(C)C	–	–	–	–	–	–
CCOc1cc(C(=O)N2CCC(CC3CC(c4cccc(Br)c4)=NO3)(C(=O)NCC3CCCCC3)CC2)cc(OCC)c1OCC (centres undefined)	–	–	–	–	–	–
COc1ccc(NS(=O)(=O)c2cccc(NC(=O)CCC(=O)c3ccc(Cl)cc3)c2)cc1	–	51.3	–	–	–	–
SMILES	PfHsp90 yeast 2	SKKanGAS inh	TIM10 inh	NLRP3 yeast inh	tim10-1 inh	tim23-1 inh
CN(CC(=O)NCc1ccco1)S(=O)(=O)c1ccc2c(c1)c(=O)n(C)c(=O)n2C	–	–	–	–	–	–
CCOC(=O)c1ccccc1-c1csc(N)n1	–	–	–	–	–	–
C/C(=N\Nc1ccc([N+](=O)[O-])cc1)c1cccc(N)c1	–	–	–	–	–	–
COc1ccc(C(=O)NC(=S)N2CCNC(=O)C2)cc1Br	–	–	–	–	–	–
O=C(NC(=S)NNC(=O)[C@H]1C[C@@H]1c1ccccc1)c1cccc(F)c1	–	99	–	–	–	–
CCOC(=O)c1ccc(NC(=O)c2nc[nH]c2C(=O)N[C@@H](CC(C)C)C(=O)OCc2ccccc2)cc1	–	63	–	–	–	–
S=c1[nH]nc(COc2ccccc2)n1C1CCCCC1	–	–	–	–	–	–
Cc1ccc2c(c1)CCCN2CC(=O)Nc1cccc(S(=O)(=O)N2CCCC2)c1	–	·	–	–	–	–
CC1=NN(c2ccc([N+](=O)[O-])cc2)C(=O)/C1=C\N(C)C	–	56	–	–	–	–
CC(C)C[C@H](NC(=O)c1[nH]cnc1C(=O)N[C@@H](C)c1ccccc1)C(=O)OCc1ccccc1	–	75	–	–	–	–
COc1ccc(S(=O)(=O)NC2CC3CCC2C3)cc1Cl (centres undefined)	141	–	–	–	–	–
O=C(NN1CCOCC1)c1ccc(F)cc1	–	–	–	–	–	–
Cc1cc(C)cc(NS(=O)(=O)c2ccc(NC(=S)NC(=O)c3cccs3)cc2)c1	–	77	–	–	–	–
C/C(=N\Nc1nc2ccccc2s1)c1ccc(Br)s1	115.0	91.6	–	–	–	–
COC(=O)c1cc(-c2ccc(Br)cc2)c2c(=O)[nH]c(=O)n(C)c2n1	–	62	–	–	–	–
CC(C)(C)OC(=O)NCCCC[C@H](NC(=O)c1[nH]cnc1C(=O)Nc1ccccc1)C(=O)OC(C)(C)C	·	–	–	–	–	–
NCCCn1c(C(=O)c2cc(Cl)c(N)c(Cl)c2)c2ccc([N+](=O)[O-])cc2[n+]1[O-]	–	63	–	–	–	–
O=C1NC2(CCCCC2)C(=O)N1c1cccc(Cl)c1	–	–	–	–	–	–
O=C(CN1CCC(NC(=O)Cc2ccccc2)CC1)Nc1ccccc1Br	–	–	–	–	–	–
CN(CC(=O)Nc1ccc(F)cc1[N+](=O)[O-])Cc1ccccc1	–	–	–	–	–	–
O=C(NNC1=C(C(=O)C(F)(F)F)CCC1)c1ccc(Br)cc1	130.2	106.4	–	–	–	–
CCOC(=O)c1sc(NC(=O)Nc2cccc(Cl)c2)cc1C	–	94.9	–	–	–	–
Cc1cc(NS(=O)(=O)c2ccc(NC(=O)CCSc3ccc(F)cc3)cc2)nc(C)n1	–	–	–	–	–	–
O=C(O)CN1C(=O)c2cccc3c(Br)ccc1c23	–	–	–	–	–	–
CCc1cc2c(=O)nc3n(c2s1)Cc1ccccc1/C3=C(/O)c1cccc([N+](=O)[O-])c1	–	–	–	–	–	–
Cc1nn(C)cc1C(C)Nc1nc2nonc2nc1N1CCCCC1 (centres undefined)	·	–	–	–	–	–
COc1ccc(N(C(=O)c2ccco2)S(=O)(=O)c2cccc([N+](=O)[O-])c2)cc1	–	–	–	–	–	–
